Reference: PubChem BioAssay (NCATS)
Inconclusive results are not listed. A call without a number means that no potency is given here. Activity calls are given as the source filed them. Unless noted, calls come from the whole dose curve; as a rule, active = well fitted curve in the direction sought with a large enough effect; inconclusive = small, poorly fitted or top-dose-only effect, or another doubt; inactive = no such curve, though single readings can be large; an effect the other way counts as inactive or inconclusive.

Experiments:
[1] = biological target: Alpha-galactosidase A (Homo sapiens) (UniProt P06280); experiment: Counterscreen for Glucocerebrosidase Inhibitors: qHTS Assay for Human alpha-Galactosidase at pH 4.5 (AID 992); conditions: purified enzyme, fluorogenic substrate; series mostly up to 76.9 µM
Chain of Alpha-galactosidase A (Homo sapiens) (P06280 whole entry, looked up): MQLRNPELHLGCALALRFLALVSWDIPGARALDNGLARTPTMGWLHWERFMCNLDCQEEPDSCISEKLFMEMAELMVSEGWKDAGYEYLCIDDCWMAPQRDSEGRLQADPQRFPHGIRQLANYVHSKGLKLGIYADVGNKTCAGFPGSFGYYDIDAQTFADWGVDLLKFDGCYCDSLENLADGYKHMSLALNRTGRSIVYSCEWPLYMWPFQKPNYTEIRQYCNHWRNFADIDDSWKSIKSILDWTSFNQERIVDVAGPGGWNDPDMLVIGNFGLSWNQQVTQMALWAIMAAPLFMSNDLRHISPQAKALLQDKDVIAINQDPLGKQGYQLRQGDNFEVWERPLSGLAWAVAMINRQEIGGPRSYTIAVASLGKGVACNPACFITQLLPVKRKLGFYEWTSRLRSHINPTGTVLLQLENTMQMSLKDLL
Method in brief: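 Read-out is 4-methylumbelliferone fluorescence (365 nm excitation, 440 nm emission) after a pH 10 NaOH/glycine stop. Reactions held 2 nM enzyme and 80 uM substrate at pH 4.5 for 20 min at room temperature.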

[2] = biological target: alpha-glucosidase (Oryza sativa, rice) (UniProt Q653V4); experiment: Counterscreen for Glucocerebrosidase Inhibitors: qHTS Assay for Rice alpha-Glucosidase at pH 5.0 (AID 997); conditions: rice alpha-glucosidase enzyme activity; series mostly up to 76.9 µM
Method in brief: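 Rice alpha-glucosidase (4 nM final) with 400 uM 4-methylumbelliferyl-alpha-D-glucopyranoside in citrate buffer pH 5.0, 20 min at room temperature, stopped at pH 10; fluorescence 365/440 nm, compounds 0.7 nM–77 uM, AC50 from Hill fits.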

[3] = Cell Viability - LYMP2-023 (AID 975); conditions: LYMP2-023 lymphoblastoid cell viability; series mostly up to 92.2 µM;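 note: cellular ATP measured by luciferase luminescence as viability proxy; cells exposed to compound for 24 hours at 37 °C; nearly all actives have a fitted effect of over 55% in size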
Method in brief: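 Concentration-dependent drop in intracellular ATP measures acute cytotoxicity in a human lymphoblastoid line treated for 24 hours in complete culture medium. AC50 values are taken from Hill-equation fits of qHTS data.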

[4] = Cell Viability - LYMP2-025 (AID 976); conditions: LYMP2-025 lymphoblastoid cell viability; series mostly up to 92.2 µM
Method in brief: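 In qHTS format, LYMP2-025 lymphoblastoid cells in complete culture medium received compound for 24 hr; ATP-based CellTiter-Glo signal gave viability, with AC50 derived by Hill equation.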

[5] = Cell Viability - LYMP2-002 (AID 977); conditions: LYMP2-002 lymphoblastoid cell viability, qHTS; series mostly up to 92.2 µM
Method in brief: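 Luminescent ATP readout (CellTiter-Glo, 30 min room temperature) after 24 h compound exposure at 37 C of a human lymphoblastoid line, 2500 cells/well. AC50 values derived by standard Hill fitting of qHTS concentration-response data.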

[6] = Cell Viability - LYMP2-006 (AID 978); conditions: LYMP2-006 lymphoblastoid cell viability, qHTS; series mostly up to 92.2 µM;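 note: cells exposed to compound for 24 hours; nearly all actives have a fitted effect of over 60% in size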; note: potency is the fitted concentration of half-maximal effect
Method in brief: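 Concentration-dependent loss of intracellular ATP in a human lymphoblastoid line after 24 hr treatment at 37 C was measured by CellTiter-Glo luminescence, with AC50 values obtained from standard Hill-equation modelling.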

[7] = Cell Viability - LYMP2-007 (AID 979); conditions: LYMP2-007 lymphoblastoid cell viability; series mostly up to 92.2 µM;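 note: cells exposed to compound for 24 h before reading; nearly all actives have a fitted effect of over 60% in size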
Method in brief: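 Acute toxicity is scored as a concentration-dependent fall in intracellular ATP in human lymphoblastoid cells treated 24 hr at 37 C, measured by luciferase luminescence; Hill-equation modelling yields AC50.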

[8] = Cell Viability - LYMP2-008 (AID 980); conditions: LYMP2-008 lymphoblastoid cell viability, qHTS; series mostly up to 92.2 µM; note: nearly all actives have a fitted effect of over 60% in size
Method in brief: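 Acute cytotoxicity is scored as concentration-dependent loss of cellular ATP in a human lymphoblastoid line after 24 hr treatment at 37 C. ATP is quantified by luciferase luminescence.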

[9] = Cell Viability - LYMP2-010 (AID 981); conditions: LYMP2-010 lymphoblastoid cell viability, qHTS; series mostly up to 92.2 µM;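 note: cells exposed to compound for 24 hours at 37 °C; nearly all actives have a fitted effect of over 55% in size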; note: potency is the fitted concentration of half-maximal effect
Method in brief: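 Acute toxicity is scored as a concentration-dependent loss of cellular ATP in human lymphoblastoid cells after 24 hr compound exposure in complete medium. Tetraoctylammonium bromide is the positive control.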

[10] = Cell Viability - LYMP2-012 (AID 982); conditions: LYMP2-012 lymphoblastoid cell viability qHTS; series mostly up to 92.2 µM;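 note: cellular ATP by luciferase luminescence where a drop means cytotoxicity; cells exposed to compound for one day before reading; nearly all actives have a fitted effect of over 55% in size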; note: potency is the fitted concentration of half-maximal effect
[11] = Cell Viability - LYMP2-014 (AID 983); conditions: LYMP2-014 lymphoblastoid cells, viability qHTS; series mostly up to 92.2 µM; note: nearly all actives have a fitted effect of over 50% in size
Method in brief: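 Decrease in intracellular ATP after 24 hr treatment at 37 C, measured by luciferase luminescence, indicated cytotoxicity. Concentration-response data were fitted with the standard Hill equation to give AC50.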

[12] = Cell Viability - LYMP2-016 (AID 984); conditions: LYMP2-016 lymphoblastoid cell viability, qHTS; series mostly up to 92.2 µM;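 note: cells exposed to compound for 24 hours at 37 °C; nearly all actives have a fitted effect of over 55% in size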
Method in brief: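 Acute toxicity in a Coriell human lymphoblastoid line is scored as loss of intracellular ATP over 24 h of treatment in complete medium. CellTiter-Glo signal is fitted across concentrations with the Hill equation to give AC50.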

[13] = Cell Viability - LYMP2-018 (AID 985); conditions: LYMP2-018 lymphoblastoid cells, viability (qHTS); series mostly up to 92.2 µM;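 note: compound exposure lasted 24 hr at 37 °C; nearly all actives have a fitted effect of over 50% in size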; note: potency is the fitted concentration of half-maximal effect
Method in brief: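 Acute cytotoxicity is scored as a concentration-dependent drop in intracellular ATP after 24 hr exposure of the lymphoblastoid line in complete culture medium, measured by luciferase luminescence. Potency is expressed as AC50 from Hill modelling.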

[14] = Cell Viability - LYMP2-020 (AID 986); conditions: series mostly up to 92.2 µM; note: nearly all actives have a fitted effect of over 55% in size; note: potency is the fitted concentration of half-maximal effect
Method in brief: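 Acute cytotoxicity in a human lymphoblastoid line is scored as a concentration-dependent fall in cellular ATP after 24 hr at 37 C in complete medium. The positive control is tetraoctylammonium bromide, and potency is given as Hill-fit AC50.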

[15] = Cell Viability - LYMP2-022 (AID 987); conditions: LYMP2-022 lymphoblastoid cell viability; series mostly up to 92.2 µM; note: nearly all actives have a fitted effect of over 55% in size; note: potency is the fitted concentration of half-maximal effect
Method in brief: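 Acute toxicity in a human lymphoblastoid line is scored as decreased intracellular ATP after 24 hr compound treatment at 37 C. ATP is measured by CellTiter-Glo luminescence; curves are fitted with the Hill equation to give AC50.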

[16] = Cell Viability - LYMP2-024 (AID 988); conditions: LYMP2-024 lymphoblastoid cell viability; series mostly up to 92.2 µM;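 note: cells exposed to compound for 24 hr at 37 °C; nearly all actives have a fitted effect of over 60% in size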; note: potency is the fitted concentration of half-maximal effect
Method in brief: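 Acute toxicity is measured as concentration-dependent loss of intracellular ATP in a human lymphoblastoid line treated 24 hours at 37 C. Luciferase luminescence quantifies ATP; AC50 values come from standard Hill-equation modelling.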

[17] = Cell Viability - LYMP2-026 (AID 989); conditions: LYMP2-026 lymphoblastoid cell viability, qHTS; series mostly up to 92.2 µM; note: nearly all actives have a fitted effect of over 50% in size
Method in brief: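 Concentration-dependent loss of intracellular ATP in human lymphoblastoid cells after 24 hr at 37 C, quantified by luciferase luminescence. AC50 derived from standard Hill equation.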

[18] = Cell Viability - LYMP1-002 - Assay at 24 hr (AID 993); conditions: LYMP1-002 lymphoblastoid cells viability; series mostly up to 92.2 µM
Method in brief: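 qHTS, LYMP1-002 lymphoblastoid, 24 h cpd, 37 C, CellTiter-Glo ATP luminescence; AC50 via Hill eq.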

[19] = Cell Viability - LYMP1-002 - Assay at 40 hr (AID 994); conditions: LYMP1-002 lymphoblastoid cell viability; series mostly up to 92.2 µM; note: nearly all actives have a fitted effect of over 60% in size; note: potency is the fitted concentration of half-maximal effect
Method in brief: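 Viability in the human lymphoblastoid line was measured as intracellular ATP via CellTiter-Glo after 40 hr compound exposure. Tetraoctylammonium bromide served as positive control.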

[20] = Validation of Assay for Modulators of Lamin A Splicing (AID 1459; active = well fitted curve in the direction sought with a large enough effect in the signal ratio; the % refers to the signal ratio;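 note: cells exposed to compound for two days before reading; ratio rise marks activators and ratio drop marks inhibitors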); conditions: Lamin A splicing dual RFP/GFP fluorescence reporter; series mostly up to 9.22 µM
Method in brief: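 Splicing correction is reported by an EGFP-containing lamin A minigene in stably transfected S3 HeLa cells, while DsRed2 controls for viability and nonspecific signal. Cells are exposed to compounds for 48 hrs before the GFP over RFP ratio is taken.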

Structure (SMILES): CC(=O)Nc1nnc(S(N)(=O)=O)s1
- outcome [1]: inactive
- outcome [2]: inactive

Structure (SMILES): CN(C)CCCN1c2ccccc2Sc2ccccc21
- outcome [1]: inactive
- outcome [2]: inactive

Structure (SMILES): C[N+](C)(C)CCCCCCCCCC[N+](C)(C)C
- outcome [1]: inactive
- outcome [2]: inactive

Structure (SMILES): C[N+](C)(C)CCOC(N)=O
- outcome [1]: inactive
- outcome [2]: inactive

Structure (SMILES): CN(C)CC/C=C1\c2ccccc2COc2ccccc21
- outcome [1]: inactive
- outcome [2]: inactive

Structure (SMILES): C[n+]1cc2c3c(ccc2c2ccc4cc5c(cc4c21)OCO5)OCO3
- outcome [1]: inactive
- outcome [2]: inactive

Structure (SMILES): Cc1ccc(Cl)c(Nc2ccccc2C(=O)O)c1Cl
- outcome [1]: inactive
- outcome [2]: inactive

Structure (SMILES): O=c1[nH]c(=O)n([C@H]2C[C@H](O)[C@@H](CO)O2)cc1Br
- outcome [3]: inactive
- outcome [4]: inactive
- Potency [5]: inactive
- Potency [6]: inactive
- outcome [7]: inactive
- outcome [8]: inactive
- Potency [9]: inactive
- Potency [10]: inactive
- outcome [11]: inactive
- outcome [12]: inactive
- Potency [13]: inactive
- Potency [14]: inactive
- Potency [15]: inactive
- Potency [16]: inactive
- outcome [17]: inactive
- outcome [1]: inactive
- outcome [18]: inactive
- Potency [19]: inactive
- outcome [2]: inactive

Structure (SMILES): C#CCN(C)CCCOc1ccc(Cl)cc1Cl
- outcome [2]: inactive
- outcome [20]: inactive

Structure (SMILES): c1cnc(N2CCN(Cc3ccc4c(c3)OCO4)CC2)nc1
- outcome [1]: inactive
- outcome [2]: inactive

Structure (SMILES): NC(=Nc1ccccc1)Nc1ccccc1
- outcome [3]: inactive
- outcome [4]: inactive
- Potency [5]: inactive
- Potency [6]: inactive
- outcome [7]: inactive
- outcome [8]: inactive
- Potency [9]: inactive
- Potency [10]: inactive
- outcome [11]: inactive
- outcome [12]: inactive
- Potency [13]: inactive
- Potency [14]: inactive
- Potency [15]: inactive
- Potency [16]: inactive
- outcome [17]: inactive
- outcome [18]: inactive
- Potency [19]: inactive

Structure (SMILES): CC1=C(C)C(=O)C(CCCCC#CCCCC#CCO)=C(C)C1=O
- outcome [1]: inactive
- outcome [2]: inactive
- outcome [20]: inactive

Structure (SMILES): C[C@H](CS)C(=O)N1CCC[C@H]1C(=O)O
- outcome [1]: inactive
- outcome [2]: inactive

Structure (SMILES): CN/C(=C\[N+](=O)[O-])NCCSCc1ccc(CN(C)C)o1
- outcome [1]: inactive
- outcome [2]: inactive
- outcome [20]: inactive

Structure (SMILES): COc1ccc(CN(CCN(C)C)c2ccccn2)cc1
- outcome [3]: inactive
- outcome [4]: inactive
- Potency [5]: inactive
- Potency [6]: inactive
- outcome [7]: inactive
- outcome [8]: inactive
- Potency [9]: inactive
- Potency [10]: inactive
- outcome [11]: inactive
- outcome [12]: inactive
- Potency [13]: inactive
- Potency [14]: inactive
- Potency [16]: inactive
- outcome [17]: inactive
- outcome [1]: inactive
- outcome [18]: inactive
- Potency [19]: inactive
- outcome [2]: inactive

Structure (SMILES): Nc1nc(N)c2nc(-c3ccccc3)c(N)nc2n1
- outcome [3]: inactive
- outcome [4]: inactive
- Potency [5]: inactive
- Potency [6]: inactive
- outcome [8]: inactive
- Potency [10]: inactive
- outcome [11]: inactive
- outcome [12]: inactive
- Potency [13]: inactive
- Potency [14]: inactive
- Potency [16]: inactive
- outcome [17]: inactive
- outcome [1]: inactive
- outcome [18]: inactive

Structure (SMILES): NC(N)=NC(=O)Cc1c(Cl)cccc1Cl
- outcome [1]: inactive
- outcome [2]: inactive
- outcome [20]: inactive

Structure (SMILES): Cc1nc2ccccn2c(=O)c1CCN1CCC(C(=O)c2ccc(F)cc2)CC1
- outcome [1]: inactive
- outcome [2]: inactive
- outcome [20]: inactive

Structure (SMILES): N[C@@H](COP(=O)(O)O)C(=O)O
- outcome [1]: inactive
- outcome [2]: inactive
- outcome [20]: inactive

Structure (SMILES): CCC(=O)c1ccc2c(c1)N(CCCN(C)C)c1ccccc1S2
- outcome [1]: inactive
- outcome [2]: inactive

Structure (SMILES): CN1CCN(C2=Nc3ccccc3Oc3ccc(Cl)cc32)CC1
- outcome [1]: inactive
- outcome [2]: inactive

Structure (SMILES): CCCOc1ccccc1-c1nc2n[nH]nc2c(=O)[nH]1
- outcome [1]: inactive
- outcome [2]: inactive

Structure (SMILES): COCC(=O)O[C@]1(CCN(C)CCCc2nc3ccccc3[nH]2)CCc2cc(F)ccc2[C@@H]1C(C)C
- outcome [1]: inactive
- outcome [2]: inactive

Structure (SMILES): CCn1cc(C(=O)O)c(=O)c2cc3c(cc21)OCO3
- outcome [1]: inactive
- outcome [2]: inactive

Structure (SMILES): NC(=O)N1c2ccccc2C=Cc2ccccc21
- outcome [3]: inactive
- outcome [4]: inactive
- Potency [5]: inactive
- Potency [6]: inactive
- outcome [7]: inactive
- outcome [8]: inactive
- Potency [9]: inactive
- Potency [10]: inactive
- outcome [11]: inactive
- outcome [12]: inactive
- Potency [13]: inactive
- Potency [14]: inactive
- Potency [15]: inactive
- Potency [16]: inactive
- outcome [17]: inactive
- outcome [1]: inactive
- outcome [18]: inactive
- Potency [19]: inactive
- outcome [2]: inactive

Structure (SMILES): Nc1ncn([C@@H]2O[C@H](CO)[C@@H](O)[C@H]2O)c(=O)n1
- Potency [6]: 15.8 µM (active)
- Potency [9]: 15.8 µM (active)
- Potency [10]: 15.8 µM (active)
- Potency [13]: 7.94 µM (active)
- Potency [14]: 10 µM (active)
- Potency [15]: 15.8 µM (active)
- Potency [16]: 15.8 µM (active)
- outcome [1]: inactive
- Potency [19]: 15.8 µM (active)
- outcome [2]: inactive

Structure (SMILES): C[N+](C)(C)CCOC(=O)CCC(=O)OCC[N+](C)(C)C
- outcome [1]: inactive
- outcome [2]: inactive

Structure (SMILES): CC[N+](C)(C)c1cccc(O)c1
- outcome [1]: inactive
- outcome [2]: inactive

Structure (SMILES): CCCCOCCOCCOCc1cc2c(cc1CCC)OCO2
- outcome [3]: inactive
- outcome [4]: inactive
- Potency [5]: inactive
- Potency [6]: inactive
- outcome [7]: inactive
- outcome [8]: inactive
- Potency [9]: inactive
- Potency [10]: inactive
- outcome [11]: inactive
- outcome [12]: inactive
- Potency [13]: inactive
- Potency [14]: inactive
- Potency [15]: inactive
- Potency [16]: inactive
- outcome [17]: inactive
- outcome [18]: inactive
- Potency [19]: inactive
